Screening data deposited in PubChem BioAssay by National Center for Advancing Translational Sciences (NCATS).
SMN2 splice enh = qHTS Assay for Enhancers of SMN2 Splice Variant Expression | HEK293 SMN2-luciferase splicing reporter, luminescence, 30-36 h | Potency, µM (highest dose often 46.1 µM), actives largely listed as activators | 210,000 tested, 2.8% active; also: nearly all actives have a fitted effect of over 55% in size
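qHTS luciferase splicing reporter: luminescence rises when SMN2 exon 7 is included in transfected HEK293 cells. Compound exposure lasted 30-36 h at 37C, with 4.5 mM final sodium butyrate as control, followed by a ONE-Glo read.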
FLuc modulator = qHTS profiling assay for firefly luciferase inhibitor/activator using purifed enzyme and Km concentrations of substrates (counterscreen for miR-21 project); Luciferin 4-monooxygenase (Photinus pyralis), P08659; purified FLuc, Km substrates, luminescence inhibition; Potency, µM (top dose mostly 57.5 µM), hits mostly inhibitors; 360,000 tested, 6.9% active; also: nearly all actives have a fitted effect of over 55% in size
Target sequence (P08659 whole entry, looked up): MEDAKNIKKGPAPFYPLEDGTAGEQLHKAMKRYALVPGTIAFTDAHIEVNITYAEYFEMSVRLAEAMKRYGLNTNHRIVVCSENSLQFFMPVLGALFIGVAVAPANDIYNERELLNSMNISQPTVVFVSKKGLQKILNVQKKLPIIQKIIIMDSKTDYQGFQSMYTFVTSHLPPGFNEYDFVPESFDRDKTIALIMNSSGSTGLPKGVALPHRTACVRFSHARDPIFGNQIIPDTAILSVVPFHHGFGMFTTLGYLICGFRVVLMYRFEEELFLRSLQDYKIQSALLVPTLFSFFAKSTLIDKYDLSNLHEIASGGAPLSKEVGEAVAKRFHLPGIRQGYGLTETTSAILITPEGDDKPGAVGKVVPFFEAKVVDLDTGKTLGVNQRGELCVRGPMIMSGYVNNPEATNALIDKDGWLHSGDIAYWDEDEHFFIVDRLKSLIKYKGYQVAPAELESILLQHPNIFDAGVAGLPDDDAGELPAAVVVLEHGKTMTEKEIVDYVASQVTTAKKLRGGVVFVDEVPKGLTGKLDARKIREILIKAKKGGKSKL
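Purified P. pyralis luciferase, 10 nM final, with Km-level 10 uM D-luciferin and 10 uM ATP in 50 mM Tris acetate pH 7.5, 10 mM Mg acetate, 0.01% Tween-20, 0.05% BSA; 6-point qHTS titration about 60 µM downward; luminescence read.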
p53 reactivation = qHTS assay for re-activators of p53 using a Luc reporter | 320,000 tested, 0.063% active | Potency, µM (titrated, usually from 92.2 µM), hits mostly activators | H1299 p53-A138V BP100-luciferase reporter, luminescence, 24 h; also: nearly all actives have a fitted effect of over 45% in size
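H1299 (p53-null), stable ts p53-A138V + BP100-Luc; 1000 cells/well, Opti-MEM/10% FBS; cpd 4 pt, 1:5; 24 h, 37 deg C, 5% CO2; detection reagent 10 min RT; luminescence.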
NPC1 prom act = qHTS Assay for NPC1 Promoter Activators; AID 485313, 2010; Huh7 NPC1 promoter luciferase reporter, 24 h; 320,000 tested, 2.4% active; Potency, µM (highest dose often 9.22 µM), most hits filed as activators; also: nearly all actives have a fitted effect of over 60% in size
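Compounds in DMSO were transferred onto Huh7 NPC1-luciferase reporter cells pre-incubated 2 h; after 24 h at 37 °C, Amplite reagent was dispensed and luminescence recorded 10 min later.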
Rab9 prom act = qHTS Assay for Rab9 Promoter Activators. Huh7 Rab9 promoter-luciferase reporter, luminescence, 24 h. Potency, µM (highest dose often 9.22 µM), actives largely listed as activators. 320,000 tested, 2.8% active. AID 485297, 2010; also: nearly all actives have a fitted effect of over 60% in size
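Using Huh7 cells stably transfected with Rab9 promoter–luciferase, compounds were incubated 24 h at 37 °C, 5% CO2; luciferase luminescence was read 10 min after reagent addition.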
ELG1 genotox = qHTS screen for small molecules that induce genotoxicity in human embryonic kidney (HEK293T) cells expressing luciferase-tagged ELG1 | HEK293T ELG1-luciferase reporter, luminescence, 16 h | Potency, µM (series often up to 46 µM), hits mostly activators | 330,000 tested, 1.3% active; also: nearly all actives have a fitted effect of over 60% in size
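Screening used a luciferase reporter fused to human ELG1 in HEK293T cells. Luminescence was read on a CCD plate imager after 16 hr exposure and 30 min ONE-Glo incubation.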
A number is an active result; . = inactive; ? = inconclusive; / = no result shown; [ ] = dose if it differs, or a comment. A selection: hits, their analogues and other compounds. The true share with any hit is near 7.3%. Calls follow the shape of the dose curve; as a rule, active = well fitted curve in the direction sought with a large enough effect; inconclusive = small, poorly fitted or top-dose-only effect, or another doubt; inactive = no such curve, though single readings can be large; an effect the other way counts as inactive or inconclusive.

SMILES	SMN2 splice enh	FLuc modulator	p53 reactivation	NPC1 prom act	Rab9 prom act	ELG1 genotox
CC(C)n1cnc2cc(NCc3ccccn3)ccc21	18µM	24µM	?	1.8µM	?	?
Nc1c(-c2ccc3c(c2)OCCO3)oc2ccccc2c1=O	/	9.5µM	?	?	?	10µM
CN(Cc1ccccc1)c1nc(-c2ccc(F)cc2)cc(C(F)(F)F)n1	.	.	/	/	/	/
CC(C)c1ccc2oc(-c3ccc(Cl)c(NC(=O)c4cccs4)c3)nc2c1	.	2.13µM	/	/	/	/
CCOc1ccc(C(=O)CCCC(=O)c2ccc(OCC)cc2)cc1	/	6.75µM	/	?	.	?
Cc1c(NC(=O)c2cccc(NC(=O)COc3cccc(Br)c3)c2)c(=O)n(-c2ccccc2)n1C	/	/	.	/	/	.
COc1cc(C(=O)Nc2cccc(-c3nc4ncccc4o3)c2C)cc(OC)c1OC	.	.	.	.	.	.
Cc1cc(NC(=O)CCCN2C(=O)/C(=C/c3ccccc3Cl)SC2=S)no1	/	.	.	.	.	.
CC(=O)Nc1ccc(/C=N/NC(=O)c2cc3cc(C)ccc3nc2C)cc1	.	6µM	.	.	.	?
Cc1ccc(-c2noc(-c3c(C)noc3C)n2)cc1	/	.	.	.	.	.
O=C(CCc1nnc(CCCc2ccccc2)o1)NC(C1CC1)C1CC1	14µM	12µM	.	?	2.8µM	21µM
CCn1c(C)cc(C(=O)COC(=O)c2cccnc2SC)c1C	/	/	?	/	/	2.3µM
Cc1cc(N2CCN(c3ccccc3F)CC2)nc2cc(O)ccc12	.	15.1µM	.	.	.	.
COc1ccc(-n2cc(-c3ccccc3)nc2SCC(=O)Nc2ccccc2C)cc1	/	.	/	/	/	/
CC(C)Oc1ccc(CSc2ncn[nH]2)cc1	/	15.1µM	.	.	?	.
O=C(Nc1ccc(N2CCOCC2)cc1)c1cccnc1	?	?	.	.	.	.
Clc1ccc(Br)cc1-c1nc(-c2ccncc2)no1	?	?	?	.	.	20.6µM
COCCn1c(C)cc(C(=O)COC(=O)c2cc3c(s2)CCC3)c1C	.	10.7µM	.	3.55µM	3.98µM	?
CCCn1cnc2cc(NCc3ccccc3OCC)ccc21	.	.	/	/	/	/
CC(C)(C)c1ccc(-c2noc(CCC(=O)NCC3CCCO3)n2)cc1 (centres undefined)	.	1.9µM	?	.	.	.
CCOC(=O)CCNC(=O)N1CCCC(N(C)CCc2ccccc2)C1 (centres undefined)	/	.	/	.	.	.
Cc1c(Cc2ccccc2)c(=O)oc2cc(OCC(=O)N[C@@H](Cc3ccccc3)C(=O)O)ccc12	/	.	.	.	.	.
C/C(=N\Nc1cccc([N+](=O)[O-])c1)c1ccccc1O	/	19µM	.	.	?	?
CCO	.	/	/	/	/	/
Cc1ccc(C)c(-c2csc(NC(=O)C3=COCCO3)n2)c1	/	?	.	.	.	?
SMILES	SMN2 splice enh	FLuc modulator	p53 reactivation	NPC1 prom act	Rab9 prom act	ELG1 genotox
Cc1cccc(-c2oc3ccccc3c2-c2ccc3c(c2)OCO3)c1	/	.	/	.	.	.
CCOC(=O)N1CCN(C(=O)C2CCCN(c3nc4ccc(OCC)cc4s3)C2)CC1 (centres undefined)	.	12µM	.	.	.	.
c1ccn2cc(-c3ccc4c(c3)OCO4)cc2c1	12.6µM	3.38µM	.	?	3.16µM	?
CCC(C)S(=O)(=O)c1oc(-c2cccs2)nc1S(=O)(=O)c1ccccc1 (centres undefined)	.	/	/	/	/	/
Cc1cc2ccccc2n1CCNC(=O)c1ccccc1	.	21.3µM	.	?	?	.
COc1ccc2occ(C(=O)c3cccs3)c2c1	.	6.01µM	?	?	?	6.51µM
CCOC(=O)c1ccc(Nc2ncnc3c2cnn3-c2cccc(Cl)c2)cc1	/	.	/	/	/	/
CCOC(=O)C1=C(Cc2ccc(C)cc2)C(=O)c2ccccc2C1=O	.	13µM	.	.	.	.
Cc1cc(NC(=O)c2cccc(Oc3ccccc3)c2)n[nH]1	?	6.7µM	.	2.8µM	0.89µM	?
Cc1ccc2c(CN(C)Cc3cccc(F)c3)cc(=O)oc2c1	/	11µM	?	?	.[1.84 µM]	?
Cc1nc2ccc(NC(=O)Cc3cccc(F)c3)cc2s1	.	19µM	.	.	.	.
COC(=O)c1ccccc1NC(=O)NCCc1ccccc1OC	12.6µM	?	.	3.55µM	3.98µM	.
CC1CCCC(NC(=S)Nc2ccc(SC(F)F)cc2)C1C (centres undefined)	/	?	.	.	.	.
O=C(Cn1nnc(-c2cccs2)n1)OC1CCCCC1	.	13µM	.	.	.	.
O=C(NCc1ccc2c(c1)OCO2)c1ccccn1	.	.	.	.	.	.
C/C(=N\OC(=O)c1cccc(C)c1)c1sc(-c2ccccc2)nc1C	?	.	.	4µM	2.8µM	5.8µM
O=C(CNC(=O)c1ccc(-c2ccccc2)cc1)Nc1ccc(S(=O)(=O)Nc2ncccn2)cc1	/	17µM	.	.	.	.
COc1ccc2c(c1)CCc1c-2n[nH]c1C(=O)O	.	11µM	.	.	.	.
Cc1cccc(C(=O)Nc2cccc(C(=O)OCc3cc(=O)n4ccsc4n3)c2)c1	/	.	/	/	/	/
CC(=O)Nc1ccc(N/C=C/C(=O)c2ccco2)cc1	28µM	11µM	?	3.2µM	1.6µM	4.6µM
O=C(Nc1ccc(-c2csc(Nc3ccccc3)n2)cc1)c1ccccc1	/	13µM	/	.	.	.
Cc1nc(C)c(-c2csc(Nc3ccccn3)n2)s1	/	2.4µM	.	0.56µM	0.5µM	?
Cc1ccc(NC(=O)CN(C)C(=O)CSc2nnc(NC(C)C)s2)cc1	/	.	.	.	.	.
O=C(O)COc1ccccc1/C=N/NC(=O)c1cc2ccccc2cc1O	/	7.57µM	.	.	.	.
Cc1cccc(CNC(=O)c2ccc3nc(-c4ccccc4)c(-c4ccccc4)nc3c2)c1	.	.	/	/	/	/
SMILES	SMN2 splice enh	FLuc modulator	p53 reactivation	NPC1 prom act	Rab9 prom act	ELG1 genotox
Cc1nc(-c2ccc(NC(=O)c3ccc(Br)o3)cc2)cs1	/	1.51µM	.	1.78µM	0.794µM	2.91µM
Cc1cc(N)n2ncc(-c3ccc(Cl)cc3)c2n1	.	13µM	?	2.8µM	3.2µM	?
COc1cccc(NC(=O)c2ccc3c(c2)C(=O)N(CC2CCCO2)C3=O)c1 (centres undefined)	/	17µM	?	.	.	.
CCOC(=O)Cn1cc(/C=N/NC(=O)c2cc3ccccc3o2)c2ccccc21	/	13µM	.	.	.	.
CC(C)Cc1nnc(NC(=O)Nc2ccccc2)s1	11µM	17µM	.	?	3.2µM	?
Cc1cc(/C=C2\SC(=Nc3ccc(F)cc3)NC2=O)c(C)n1-c1ccc(S(N)(=O)=O)cc1	/	.[2.3 µM]	.	.	.	.
CCOC(=O)COC(=O)c1ccc(O)cc1	.	.	.	.	.	.
CCCCC[C@H](O)/C=C/[C@H]1OC(O)C[C@H](O)[C@@H]1C/C=C\CCCC(=O)O (some centres undefined)	.	/	/	/	/	/
CCn1c(C(=O)N2CCc3ccccc3C2)cc2oc3ccccc3c21	.	?	.	.	.	.
